Results as given in PubChem BioAssay AID777 (Sanford-Burnham Center for Chemical Genomics, 2007).
Among all 96,000 compounds or so, about 19,000 (20%) were called active.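 How the source made its calls: active means blocking of liver enzyme CYP2C9 beyond about 50% at 5 µM (limit read from the data); inactive means the rest.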 A selection follows.

Each molecule was assayed against Cytochrome P450 2C9 (Homo sapiens) (UniProt P11712) (assay: blockers of cytochrome P450 2C9 activity – biochemical, luminescence, ADME assay, primary screen (AID 777)). Conditions: CYP2C9 Supersomes, luciferin-H conversion, at 5 µM, hits give high values.
Cytochrome P450 2C9 (Homo sapiens), sequence (P11712 whole entry, looked up): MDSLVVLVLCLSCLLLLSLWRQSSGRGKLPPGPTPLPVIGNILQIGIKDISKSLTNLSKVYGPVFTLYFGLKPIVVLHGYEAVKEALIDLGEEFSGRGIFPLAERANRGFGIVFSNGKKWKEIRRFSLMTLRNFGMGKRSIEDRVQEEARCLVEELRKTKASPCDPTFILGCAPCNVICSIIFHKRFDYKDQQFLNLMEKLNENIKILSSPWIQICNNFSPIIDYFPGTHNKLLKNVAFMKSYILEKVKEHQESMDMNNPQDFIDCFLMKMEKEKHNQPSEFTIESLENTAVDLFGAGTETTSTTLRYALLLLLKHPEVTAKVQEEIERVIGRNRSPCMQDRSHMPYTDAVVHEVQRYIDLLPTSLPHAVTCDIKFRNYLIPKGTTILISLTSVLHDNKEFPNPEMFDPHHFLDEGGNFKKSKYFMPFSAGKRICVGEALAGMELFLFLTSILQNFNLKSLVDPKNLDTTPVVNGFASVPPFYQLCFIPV

Row | SMILES | inhibition
1 | O=C(O)c1cccc2c1C(=O)N(C1CCCCC1)C2 | -13.9% (inactive)
2 | COc1ccc2[nH]cc(/C=C(/C#N)S(=O)(=O)c3ccccc3)c2c1 | 95.4% (active)
3 | Cc1cc(C)c2nc(SCCC#N)nc(C)c2c1 | -19.9% (inactive)
4 | Cc1ccc(CN2C(=O)CCC2C(=O)NCCCN2CCCCC2C)cc1 (configuration not stated) | 0% (inactive)
5 | COc1cc2ccccc2cc1C(=O)Nc1ccc(S(=O)(=O)Nc2cc(C)on2)cc1 | 3.1% (inactive)
6 | CC(CNC(=O)c1ccc(Br)o1)NC(=O)c1ccc(Br)o1 (configuration not stated) | 25.6% (inactive)
7 | c1ccc2c(NCC3CCCO3)nc(-c3ccncc3)nc2c1 (configuration not stated) | 83% (active)
8 | CCCC(NC(=O)c1ccccc1)c1nc2ccccc2n1Cc1ccc(C(=O)OC)o1 (configuration not stated) | 14.1% (inactive)
9 | N#Cc1nc(Cc2cccc3ccccc23)oc1NCc1ccc2c(c1)OCO2 | 63.7% (active)
10 | COC(C)(C)[C@]12CC(O)(C(C)C)ON1[C@H]1CCCCC1N2O (some centres not stated) | -1.4% (inactive)
11 | COCCCNC(=O)CCc1nc2cccnc2n1Cc1ccc(OC)cc1 | -1.2% (inactive)
12 | COc1ccc(CNc2ccc3c(c2)CCC3)cc1OC | 7.2% (inactive)
13 | O=C(CN1C(=O)CC(c2ccccc2)=Nc2ccccc21)NC1CCCCC1 | 52.3% (active)
14 | COc1cc(/C=C(/NC(=O)c2ccccc2)C(=O)Nc2cccc(O)c2)c([N+](=O)[O-])cc1OC | 16.6% (inactive)
15 | CCCCN=C(N)/C(C(=O)OCC)=C(\O)c1ccc(OC)cc1 | 20.5% (inactive)
16 | COc1ccc2[nH]c(=O)c(CN(Cc3nnnn3CCc3ccccc3)CC3CCCO3)cc2c1 (configuration not stated) | 68% (active)
17 | CON(C)S(=O)(=O)c1ccc2c(c1)NC(=O)C1CCCN21 (configuration not stated) | 44% (inactive)
18 | N#Cc1ccc(-c2ccc(F)cc2)nc1Sc1ccccc1 | 13.2% (inactive)
19 | C/C(=C\c1ccco1)C1Nc2cccc3cccc(c23)N1 | 55.5% (active)
20 | Cc1ccc(N2CCN(C3=NC(=O)/C(=C\c4cccs4)S3)CC2)cc1 | -127% (inactive)
21 | O=C(O)CN1C(=O)CC(Cc2ccccc2)C1=O (configuration not stated) | 7.4% (inactive)
22 | CCC(=O)Nc1ccc(C(=O)CSc2nnc(CNc3ccc(Cl)cc3)o2)cc1OC | -44.6% (inactive)
23 | COc1ccc(NC(=O)NC2CC3CCCC(C2)N3Cc2ccccc2)cc1 (configuration not stated) | -6.4% (inactive)
24 | Cc1ccc(-n2c(N)c(C(=O)N3CCOCC3)sc2=S)c(C)c1 | 8.6% (inactive)
25 | O=C(N/N=C/c1ccsc1)c1cc(O)cc(O)c1 | 5.4% (inactive)

Row | SMILES | inhibition
26 | O=C(CN1CCN(S(=O)(=O)c2ccc(Cl)s2)CC1)NCc1ccc(Cl)cc1 | 55.1% (active)
27 | O=S(=O)(NCc1cccnc1)c1ccc(Cl)nc1 | 6.6% (inactive)
28 | O=C(NCc1ccc(Cl)cc1)c1cc2c(nc3sccn32)s1 | 17.9% (inactive)
29 | COc1ccc(-c2cc3n(n2)CCc2nc4ccccc4n2-3)cc1 | -8.6% (inactive)
30 | CCNC(=O)NC(=O)C(C)OC(=O)c1cc(S(=O)(=O)N2CCCCCC2)ccc1OC (configuration not stated) | 98.5% (active)
31 | CCN(CC)CCNC(=O)C1c2ccccc2C(=O)N(C)C1c1cn(C)c2ccccc12 (configuration not stated) | 1.7% (inactive)
32 | Cc1cc(C)n2nc(C(=O)Oc3ccc4c(c3)OCO4)nc2n1 | -31.5% (inactive)
33 | COc1ccc(C(=O)Oc2cc(/C=N/NS(=O)(=O)c3ccc(C)cc3)ccc2OC)cc1 | 29.8% (inactive)
34 | O=C(CSCc1cccs1)N1CCCC1 | -22.8% (inactive)
35 | CC1(C)Cc2c(C#N)c(SCc3nc4ccccc4[nH]3)nc(N3CCOCC3)c2CO1 | 96.2% (active)
36 | O=C(c1cccs1)N1CCC(c2nc3ccccc3s2)CC1 | 60.9% (active)
37 | Cc1cc(C(=O)OCC(=O)Nc2ccc(F)c(F)c2)c(C)o1 | 61.2% (active)
38 | Cc1ccc(NC(=O)CN2CCc3ccccc3C2)cc1 | 87.4% (active)
39 | CCCC(=O)N1c2ccc(-c3csc(N)n3)cc2CC1C (configuration not stated) | 34.6% (inactive)
40 | C=C(C)Cn1c(N2CCCC2)nc2c1c(=O)[nH]c(=O)n2C | -5% (inactive)
41 | CCOc1ccc(Cn2c(SCCCCC#N)nc3c2c(=O)n(C)c(=O)n3C)cc1OCC | 31.1% (inactive)
42 | CC(=O)Nc1ccc(S(=O)(=O)N2CCSCC2)cc1 | 14% (inactive)
43 | CCC(=O)c1ccc(OCC(O)CN2CC(C)OC(C)C2)cc1 (configuration not stated) | 18.3% (inactive)
44 | COc1ccc(N(CC(=O)NC(C)(C)C)C(=O)c2ccco2)cc1 | 9.6% (inactive)
45 | CC(=O)C1C(c2cccc(Oc3ccccc3)c2)NC(=O)NC1(O)C(F)(F)F (configuration not stated) | 0.7% (inactive)
46 | Cc1ccc(NC(=O)N2CCC(C(=O)NCc3ccc(F)cc3)CC2)cc1 | 34% (inactive)
47 | Cc1ccsc1/C=C1\SC(N2CCOCC2)=NC1=O | -18% (inactive)
48 | Cc1ccc(CCN2CC(C(=O)O)CC2=O)cc1 (configuration not stated) | 53.7% (active)
49 | O=C(O)c1ccc(COc2c(F)c(F)cc(F)c2F)o1 | -9.4% (inactive)
50 | CCN1C(=O)/C(=C\N2CCOCC2)SC1=S | 8.1% (inactive)

Row | SMILES | inhibition
51 | COC(=O)c1ccc(S(=O)(=O)c2ccc(C(=O)OC)s2)s1 | 49.3% (inactive)
52 | C=CCN1C(=O)C(Cc2cccc(Cl)c2)S/C1=N/N=C/c1ccco1 (configuration not stated) | -2.7% (inactive)
53 | CCOC(=O)C1CCN(C(=O)C2CCN(S(=O)(=O)c3c(C)noc3C)CC2)CC1 | 10.2% (inactive)
54 | O=C(O)CCCC(=O)Nc1ccccc1-n1ccnc1 | 0.8% (inactive)
55 | CCOC(=O)c1c(NC(=O)c2ccc(Br)o2)sc2c1CCCC2 | 10.2% (inactive)
56 | CN1CCCC(OC(=O)COc2ccc(Br)cc2)C1 (configuration not stated) | -1.2% (inactive)
57 | COC(=O)c1sccc1-n1cccc1C(=O)C(=O)N1CCCCC1 | 7.3% (inactive)
58 | Cc1c(C=O)c2ccccn2c1C(=O)c1ccncc1 | 40.3% (inactive)
59 | CC(Oc1ccc(Cl)cc1)C(=O)Nc1ncccn1 (configuration not stated) | 0.9% (inactive)
60 | COc1ccc(-c2cc(C3CCN(c4ncccc4[N+](=O)[O-])CC3)[nH]n2)cc1 | 97.2% (active)
61 | Cc1ccccc1-n1nnc2c(=O)oc3ccccc3c21 | 5.8% (inactive)
62 | N#Cc1c(C(F)(F)F)cc(-c2ccccc2)nc1SCC(=O)N1CCOCC1 | -15.6% (inactive)
63 | CC(C)(C)Oc1ncc(Br)c(OC(C)(C)C)n1 | -16.6% (inactive)
64 | O=C(c1cn(-c2ccccc2)nc1-c1cccnc1)N1CCCCC1 | 52.5% (active)
65 | S=c1[nH]nc2c3c4c(sc3ncn12)CCCC4 | 20.5% (inactive)
66 | Cc1nc2ccc(S(=O)(=O)NC(C(=O)N3CCCCCC3)C(C)C)cc2s1 (configuration not stated) | 26.6% (inactive)
67 | COc1ccc(CN2C(=O)CN=C2Nc2ccc(C)cc2C)cc1 | 31.5% (inactive)
68 | O=C(Cc1c(O)c2ccccc2[nH]c1=O)NCc1ccccc1 | 9.8% (inactive)
69 | CCCc1ccc(-c2csc(NC(=O)Cc3cccs3)n2)cc1 | 42.2% (inactive)
70 | C=CCOC(=O)C1=C(C)OC(N)=C(C#N)C1c1ccc(F)cc1 (configuration not stated) | 44.5% (inactive)
71 | Cc1ccc(-c2nc(CS(=O)CC(=O)N3CCN(c4ncccn4)CC3)c(C)o2)cc1 (configuration not stated) | 79% (active)
72 | Cn1nc(-c2ccc(Cl)cc2)c2cc(C(=O)NCc3ccco3)sc21 | 43.4% (inactive)
73 | O=C(Nc1nnc(C2CC2)s1)c1ccccn1 | -32.1% (inactive)
74 | CC/C(C)=N/Nc1nc2sc3c(c2c(=O)[nH]1)CC(C)(C)OC3 | 30.9% (inactive)
75 | CC(C)(C)OC(=O)c1c(N)n(CCCN2CCCC2=O)c2nc3ccccc3nc12 | -1.7% (inactive)

Row | SMILES | inhibition
76 | Cc1cc([N+](=O)[O-])ccc1NCc1cccc([N+](=O)[O-])c1 | -1.6% (inactive)
77 | O=S(=O)(NCc1ccccn1)c1ccc(Br)s1 | -3.5% (inactive)
78 | CCn1c(SC)nc(O)c(C(c2ccc(OC)c(O)c2)c2c(O)nc(SC)n(CC)c2=O)c1=O | 23.3% (inactive)
79 | CCOc1nnc(C)c2c(C)n(-c3cccc(Cl)c3)nc12 | 28.6% (inactive)
80 | O=C(O)C1C2C=CC(C2)C1C(=O)N1CCN(CCO)CC1 (configuration not stated) | 10.3% (inactive)
81 | CCOC(=O)C1CCN(C(=O)c2oc3ccc(S(=O)(=O)N4CCCCCC4)cc3c2C)CC1 | 53.6% (active)
82 | COCCCNC(=O)CN1CCN(Cc2ccccc2Cl)C1=O | -16.9% (inactive)
83 | O=C(N/N=C/c1ccc(O)c(O)c1)C1c2ccccc2Oc2ccccc21 | 55.2% (active)
84 | Cc1cccc2c1N(CC(=O)OC(C)C)C(=O)C2=O | 8% (inactive)
85 | Cc1ccccc1N1CC(c2nc3ccccc3[nH]2)CC1=O (configuration not stated) | 29.8% (inactive)
86 | O=[N+]([O-])c1ccccc1NCc1ccc(Cl)cc1 | 18% (inactive)
87 | Cn1c(=O)n(C)c2cc(/C=N/NC(=O)c3cccc(Br)c3)ccc21 | -21.3% (inactive)
88 | CN(c1nc2ccccc2n2c(-c3ccco3)nnc12)S(=O)(=O)c1ccccc1 | 15.3% (inactive)
89 | O=S(=O)(CCc1nc2ccccc2o1)c1ccc(Cl)cc1 | -2.3% (inactive)
90 | O=C1CC(NNc2ccccc2)C(=O)N1c1cccc(Cl)c1 (configuration not stated) | 0.1% (inactive)
91 | O=C(NC1CCCCC1)c1ccc2c(=O)n(CC3CCCO3)c(=O)[nH]c2c1 (configuration not stated) | -2.1% (inactive)
92 | Cc1ccc2oc(=O)c3cnn(CC(=O)N4CCN(c5ccccn5)CC4)c3c2c1 | 20.1% (inactive)
93 | CC(CNc1ccc([N+](=O)[O-])cc1)NC(=O)c1ccccc1Br (configuration not stated) | 70.7% (active)
94 | O=[N+]([O-])c1ccc(N2CCN(S(=O)(=O)c3ccc4ccccc4c3)CC2)cc1NCc1ccco1 | 27.8% (inactive)
95 | Cc1ccc2nc(NCCCNC(=O)c3cnccn3)c(C#N)cc2c1 | 2.7% (inactive)
96 | CSCCC(NC(=O)c1ccc(=O)n(C)n1)c1nc2ccccc2[nH]1 (configuration not stated) | 10.3% (inactive)
97 | CC1(C)CC(=O)C(C=NCc2cccnc2)=C(O)C1 | -14.4% (inactive)
